Measured values from the supplement of paper PMC10849652.
The full data set covers some 7,900 targets. This sample favours those with a hit. About 0.6% of all pairs of compound and target were hits.

How the values were obtained:
Test in all cases: log2 fold change, soluble protein after heating vs DMSO (PISA); higher = thermal stabilisation; K562 cells, 10 uM, 30 min; active = over 0.2 and 3.5 SD of the protein, either way, in both replicates (recomputed)
[1] = compound: C1=CC=C(C=C1)[C@H](COC2=CC3=C(C=C2)NC(=O)N3)NC(=O)C4=CC=CN(C4=O)CC5=CC(=C(C=C5)F)F
Method in brief: (§1)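 K562 cells (2×10^6 cells/mL) were treated with 10 μM compound for 30 min, and aliquots were heated for 3 min over 48°C-58°C. Pooled aliquots were extracted in PBS with 0.5% NP-40 at 4°C, and the supernatant after 21,000xg for 90 min was measured by TMTpro 16plex LC-MS/MS with channel sums equalised. Reported thermal stability, relative to control samples and from duplicates, is a log2 fold change.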

[2] = compound: CC1=C(SC2=C1C(=N[C@H](C3=NN=C(N32)C)CC(=O)N)C4=CC=C(C=C4)Cl)C
Method in brief: as §1

[3] = compound: CC1=C2C(=CC=C1)N=C(N(C2=O)C3=CC=CC=C3C)CN4C=NC5=C(N=CN=C54)N
Method in brief: as §1

[4] = compound: Cc1sc2c(c1C)C(c1ccc(Cl)cc1)=N[C@@H](CC(=O)OC(C)(C)C)c1nnc(C)n1-2
Method in brief: as §1

[5] = compound: c1ccc([C@@H]2C[C@H]2NC2CCNCC2)cc1
Method in brief: as §1

Measured: log2 fold change

PELP1 (UniProt Q8IZL8)
UniProt Q8IZL8, sequence (Q8IZL8 whole entry, looked up): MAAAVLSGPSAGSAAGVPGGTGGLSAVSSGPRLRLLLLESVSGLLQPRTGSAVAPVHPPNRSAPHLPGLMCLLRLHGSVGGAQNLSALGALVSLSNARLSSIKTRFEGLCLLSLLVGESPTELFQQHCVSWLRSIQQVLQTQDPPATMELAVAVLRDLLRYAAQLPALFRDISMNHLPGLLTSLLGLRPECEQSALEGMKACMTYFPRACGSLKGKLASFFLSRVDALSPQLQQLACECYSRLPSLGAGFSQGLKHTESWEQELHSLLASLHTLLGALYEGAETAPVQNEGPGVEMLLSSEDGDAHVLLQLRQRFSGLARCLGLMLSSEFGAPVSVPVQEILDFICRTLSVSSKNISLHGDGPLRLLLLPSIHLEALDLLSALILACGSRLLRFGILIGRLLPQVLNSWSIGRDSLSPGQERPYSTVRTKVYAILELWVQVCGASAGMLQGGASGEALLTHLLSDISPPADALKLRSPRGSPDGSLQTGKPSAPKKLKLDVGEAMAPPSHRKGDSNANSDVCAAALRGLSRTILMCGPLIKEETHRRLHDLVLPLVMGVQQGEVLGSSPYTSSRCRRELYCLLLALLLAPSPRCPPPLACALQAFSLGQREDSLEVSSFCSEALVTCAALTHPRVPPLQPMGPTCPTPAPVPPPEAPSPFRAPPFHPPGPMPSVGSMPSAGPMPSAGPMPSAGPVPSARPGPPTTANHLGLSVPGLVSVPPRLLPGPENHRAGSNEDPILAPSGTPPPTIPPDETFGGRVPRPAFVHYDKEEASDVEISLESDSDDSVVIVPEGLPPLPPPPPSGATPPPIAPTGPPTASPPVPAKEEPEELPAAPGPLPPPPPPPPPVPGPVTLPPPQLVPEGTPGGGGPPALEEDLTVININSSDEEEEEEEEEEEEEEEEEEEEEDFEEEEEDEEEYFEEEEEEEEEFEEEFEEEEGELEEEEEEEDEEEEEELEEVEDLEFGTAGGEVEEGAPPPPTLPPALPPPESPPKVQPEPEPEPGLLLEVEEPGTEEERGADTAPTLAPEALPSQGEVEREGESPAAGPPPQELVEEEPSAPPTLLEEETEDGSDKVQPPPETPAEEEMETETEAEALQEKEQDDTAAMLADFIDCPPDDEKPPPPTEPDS
inactive: [1] 0 | [2] 0.006 | [3] -0.028 | [4] -0.044 | [5] -0.013

PRKCG (UniProt P05129)
inactive: [1] -0.216 | [2] -0.025 | [3] 0.033 | [4] -0.017 | [5] 0.077

PLBD1 (UniProt Q6P4A8)
inactive: [1] 0.005 | [2] -0.011 | [3] -0.018 | [4] -0.006 | [5] 0.013

PTDSS1 (UniProt P48651)
inactive: [1] -0.027 | [2] -0.072 | [3] -0.115 | [4] 0.042 | [5] 0.017

PLD3 (UniProt Q8IV08)
inactive: [1] 0.022 | [2] 0.058 | [3] 0.033 | [4] 0.017 | [5] 0.009

PPIL4 (UniProt Q8WUA2)
inactive: [1] 0.012 | [2] -0.022 | [3] 0.036 | [4] 0.039 | [5] 0.016

PHKA2 (UniProt P46019)
inactive: [1] -0.018 | [2] -0.003 | [3] 0.053 | [4] 0.023 | [5] 0.024

PPIL1 (UniProt Q9Y3C6)
UniProt Q9Y3C6, sequence (Q9Y3C6 whole entry, looked up): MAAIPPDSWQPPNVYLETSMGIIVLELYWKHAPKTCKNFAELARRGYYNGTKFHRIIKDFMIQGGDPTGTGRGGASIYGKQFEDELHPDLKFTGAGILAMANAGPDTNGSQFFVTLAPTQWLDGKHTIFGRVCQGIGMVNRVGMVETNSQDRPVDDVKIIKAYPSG
inactive: [1] -0.046 | [2] 0.012 | [3] 0.021 | [4] 0.032 | [5] -0.052

PRKAR1A (UniProt P10644)
inactive: [1] 0.213 | [2] -0.019 | [3] 0.119 | [4] 0.041 | [5] -0.008

PARN (UniProt O95453)
inactive: [1] -0.018 | [2] 0.059 | [3] 0.071 | [4] -0.028 | [5] 0.025

PRKACB isoform 2 (UniProt P22694)
inactive: [1] -0.06 | [2] 0.021 | [3] 0.032 | [4] -0.038 | [5] 0.003

PDE4A (UniProt P27815)
inactive: [1] -0.11 | [2] 0.128 | [3] 0.102 | [4] -0.112 | [5] 0.201

PLEKHM2 (UniProt Q8IWE5)
inactive: [1] -0.027 | [2] 0.076 | [3] -0.016 | [4] 0.089 | [5] -0.048

PEF1 (UniProt Q9UBV8)
UniProt Q9UBV8, sequence (Q9UBV8 whole entry, looked up): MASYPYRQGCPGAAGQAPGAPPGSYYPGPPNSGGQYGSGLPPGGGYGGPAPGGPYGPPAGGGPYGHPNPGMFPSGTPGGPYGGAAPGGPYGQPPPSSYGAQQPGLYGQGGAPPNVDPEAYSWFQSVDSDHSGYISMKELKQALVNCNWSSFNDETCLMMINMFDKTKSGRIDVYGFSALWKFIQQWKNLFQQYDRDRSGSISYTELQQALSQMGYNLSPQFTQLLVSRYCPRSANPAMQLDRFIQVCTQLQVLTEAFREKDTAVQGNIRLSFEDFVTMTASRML
inactive: [1] 0.01 | [2] 0.185 | [3] 0.047 | [4] -0.178 | [5] -0.014

PPP1R35 (UniProt Q8TAP8)
UniProt Q8TAP8, sequence (Q8TAP8 whole entry, looked up): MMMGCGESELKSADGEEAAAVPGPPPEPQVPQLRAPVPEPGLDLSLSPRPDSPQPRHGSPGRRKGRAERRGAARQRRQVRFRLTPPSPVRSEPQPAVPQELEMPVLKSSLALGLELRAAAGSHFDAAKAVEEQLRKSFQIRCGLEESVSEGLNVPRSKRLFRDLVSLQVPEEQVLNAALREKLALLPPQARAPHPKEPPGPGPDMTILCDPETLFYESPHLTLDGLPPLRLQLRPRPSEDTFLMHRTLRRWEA
active: [5] 0.362
inactive: [1] 0.01 | [2] 0.006 | [3] 0.067 | [4] 0.03

PYGL (UniProt P06737)
inactive: [1] 0.006 | [2] 0.047 | [3] 0.026 | [4] 0.006 | [5] -0.032

POLR2A (UniProt P24928)
inactive: [1] -0.014 | [2] 0.158 | [3] 0.031 | [4] 0.17 | [5] -0.059

POTEI (UniProt P0CG38)
inactive: [1] 0.025 | [2] 0.012 | [3] -0.059 | [4] -0.03 | [5] -0.002

PRKAR1B (UniProt P31321)
UniProt P31321, sequence (P31321 whole entry, looked up): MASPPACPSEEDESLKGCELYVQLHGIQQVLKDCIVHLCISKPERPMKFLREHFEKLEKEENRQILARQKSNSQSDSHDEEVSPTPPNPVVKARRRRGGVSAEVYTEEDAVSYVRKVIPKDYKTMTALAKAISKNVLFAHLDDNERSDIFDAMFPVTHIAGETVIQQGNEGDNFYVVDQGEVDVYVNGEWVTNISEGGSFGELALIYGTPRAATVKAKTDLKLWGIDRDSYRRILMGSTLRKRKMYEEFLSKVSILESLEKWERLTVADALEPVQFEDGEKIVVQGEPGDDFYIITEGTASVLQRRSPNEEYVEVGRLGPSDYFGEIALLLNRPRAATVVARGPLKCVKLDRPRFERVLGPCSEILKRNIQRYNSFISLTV
inactive: [1] 0.21 | [2] -0.026 | [3] 0.059 | [4] 0.019 | [5] -0.061

PTGFRN (UniProt Q9P2B2)
inactive: [1] -0.014 | [2] 0.036 | [3] 0.043 | [4] 0.04 | [5] -0.006

POGZ (UniProt Q7Z3K3)
inactive: [2] 0.056 | [3] 0.099 | [4] 0.025 | [5] -0.032

PKM isoform 2 (UniProt P14618)
inactive: [1] 0.063 | [3] -0.057 | [4] -0.046

PNPLA4 (UniProt P41247)
UniProt P41247, sequence (P41247 whole entry, looked up): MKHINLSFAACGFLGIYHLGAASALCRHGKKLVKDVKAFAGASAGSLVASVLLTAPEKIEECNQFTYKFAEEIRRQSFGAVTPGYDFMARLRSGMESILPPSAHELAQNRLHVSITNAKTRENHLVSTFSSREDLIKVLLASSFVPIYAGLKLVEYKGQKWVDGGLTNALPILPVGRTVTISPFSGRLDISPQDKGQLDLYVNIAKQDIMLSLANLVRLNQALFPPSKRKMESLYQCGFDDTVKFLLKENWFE
inactive: [1] 0.068 | [2] 0.158 | [3] 0.042 | [4] 0.099 | [5] 0.178

PATL1 (UniProt Q86TB9)
UniProt Q86TB9, sequence (Q86TB9 whole entry, looked up): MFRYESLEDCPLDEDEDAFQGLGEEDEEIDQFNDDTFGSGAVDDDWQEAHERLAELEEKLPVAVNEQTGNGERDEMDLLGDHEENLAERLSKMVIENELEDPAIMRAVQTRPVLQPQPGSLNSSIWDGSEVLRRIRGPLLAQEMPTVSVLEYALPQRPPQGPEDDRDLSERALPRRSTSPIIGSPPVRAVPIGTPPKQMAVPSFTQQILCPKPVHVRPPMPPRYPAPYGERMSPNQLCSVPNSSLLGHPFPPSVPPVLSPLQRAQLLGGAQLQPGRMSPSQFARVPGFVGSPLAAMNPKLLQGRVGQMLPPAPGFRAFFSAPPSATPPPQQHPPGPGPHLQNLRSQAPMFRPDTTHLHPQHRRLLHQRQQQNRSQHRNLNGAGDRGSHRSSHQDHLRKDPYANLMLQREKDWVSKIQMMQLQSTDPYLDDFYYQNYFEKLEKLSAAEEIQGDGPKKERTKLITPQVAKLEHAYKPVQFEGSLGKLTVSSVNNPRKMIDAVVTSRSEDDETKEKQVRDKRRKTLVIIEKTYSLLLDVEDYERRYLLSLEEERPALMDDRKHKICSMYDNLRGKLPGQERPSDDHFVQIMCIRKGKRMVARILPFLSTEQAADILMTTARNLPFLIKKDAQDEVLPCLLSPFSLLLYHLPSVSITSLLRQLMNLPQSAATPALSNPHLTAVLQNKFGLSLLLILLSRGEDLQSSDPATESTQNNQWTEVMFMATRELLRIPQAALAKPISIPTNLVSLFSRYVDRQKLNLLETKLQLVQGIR
inactive: [1] -0.019 | [2] -0.004 | [3] 0.095 | [4] 0 | [5] -0.021

PRR14L (UniProt Q5THK1)
inactive: [2] -0.052 | [3] 0.312 | [4] 0.042 | [5] 0.103

PAN2 (UniProt Q504Q3)
inactive: [1] -0.298 | [3] 0.053

PRKD3 (UniProt O94806)
inactive: [1] -0.103 | [2] 0.044 | [3] -0.007 | [5] -0.097

PNPLA2 (UniProt Q96AD5)
UniProt Q96AD5, sequence (Q96AD5 whole entry, looked up): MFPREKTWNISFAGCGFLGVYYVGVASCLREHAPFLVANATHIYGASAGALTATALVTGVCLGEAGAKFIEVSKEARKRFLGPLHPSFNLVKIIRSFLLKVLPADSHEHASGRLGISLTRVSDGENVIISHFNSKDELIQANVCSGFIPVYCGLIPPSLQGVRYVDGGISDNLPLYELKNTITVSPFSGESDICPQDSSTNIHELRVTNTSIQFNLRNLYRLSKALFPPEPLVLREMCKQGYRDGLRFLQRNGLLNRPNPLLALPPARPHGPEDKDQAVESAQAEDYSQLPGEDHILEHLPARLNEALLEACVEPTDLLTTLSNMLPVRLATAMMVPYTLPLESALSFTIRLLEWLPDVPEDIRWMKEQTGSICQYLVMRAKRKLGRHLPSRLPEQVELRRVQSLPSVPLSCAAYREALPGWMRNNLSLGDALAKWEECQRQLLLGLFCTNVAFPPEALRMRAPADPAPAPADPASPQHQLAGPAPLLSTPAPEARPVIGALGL
inactive: [1] 0.06 | [2] 0.014 | [3] 0.037 | [4] 0.068 | [5] -0.046

PSMC3 (UniProt E9PLG2)
inactive: [1] 0.03 | [3] -0.056 | [4] 0.252

PHKA1 (UniProt P46020)
inactive: [1] 0.028 | [2] -0.078 | [4] 0.103 | [5] 0.011

PDPK1 (UniProt O15530)
UniProt O15530, sequence (O15530 whole entry, looked up): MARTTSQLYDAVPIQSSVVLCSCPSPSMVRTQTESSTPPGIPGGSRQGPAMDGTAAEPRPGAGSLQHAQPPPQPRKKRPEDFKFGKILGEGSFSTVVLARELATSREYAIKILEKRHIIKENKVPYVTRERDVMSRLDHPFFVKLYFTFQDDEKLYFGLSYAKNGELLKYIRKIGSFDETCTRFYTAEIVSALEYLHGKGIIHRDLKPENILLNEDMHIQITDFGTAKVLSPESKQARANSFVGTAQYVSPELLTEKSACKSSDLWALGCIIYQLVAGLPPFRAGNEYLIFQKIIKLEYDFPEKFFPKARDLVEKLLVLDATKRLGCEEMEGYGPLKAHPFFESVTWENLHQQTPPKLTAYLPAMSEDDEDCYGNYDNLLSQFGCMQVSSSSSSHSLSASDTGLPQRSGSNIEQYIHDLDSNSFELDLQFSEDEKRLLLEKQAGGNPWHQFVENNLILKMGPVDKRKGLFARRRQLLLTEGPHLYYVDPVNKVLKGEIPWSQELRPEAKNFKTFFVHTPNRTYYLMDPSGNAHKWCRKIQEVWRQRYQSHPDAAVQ
inactive: [2] 0.065 | [3] 0.014 | [4] -0.038 | [5] -0.018

PDLIM7 (UniProt Q9NR12)
inactive: [1] -0.04 | [2] 0.044 | [3] 0.092 | [4] -0.023 | [5] -0.011

PSMA3 (UniProt G3V4X5)
inactive: [1] -0.073 | [3] 0.147

PSMB4 (UniProt P28070)
inactive: [1] 0.024 | [2] -0.037 | [3] -0.038 | [4] -0.009 | [5] 0.03

PSMD8 (UniProt K7ERW6)
inactive: [3] 0.2 | [4] 0.03

PRMT8 (UniProt Q9NR22)
UniProt Q9NR22, sequence (Q9NR22 whole entry, looked up): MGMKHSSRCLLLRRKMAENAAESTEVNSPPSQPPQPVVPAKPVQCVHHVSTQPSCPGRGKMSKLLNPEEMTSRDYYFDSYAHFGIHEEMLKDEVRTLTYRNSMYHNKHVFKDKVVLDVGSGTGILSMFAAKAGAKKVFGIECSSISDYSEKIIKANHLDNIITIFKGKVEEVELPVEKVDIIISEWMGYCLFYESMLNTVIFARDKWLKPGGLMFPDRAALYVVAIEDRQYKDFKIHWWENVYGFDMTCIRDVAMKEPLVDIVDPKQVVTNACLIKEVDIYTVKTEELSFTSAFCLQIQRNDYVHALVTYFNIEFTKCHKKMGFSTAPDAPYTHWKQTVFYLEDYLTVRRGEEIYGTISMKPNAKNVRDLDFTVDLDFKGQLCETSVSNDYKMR
inactive: [1] -0.002 | [2] 0.133 | [3] 0.046 | [4] -0.028 | [5] -0.015

POLB (UniProt P06746)
inactive: [2] 0.053 | [4] -0.107 | [5] -0.006

PRKAA1 isoform 2 (UniProt Q13131)
inactive: [1] 0.001 | [2] 0.085 | [3] 0.024 | [4] 0.004 | [5] 0.019

PSMB9 (UniProt P28065)
UniProt P28065, sequence (P28065 whole entry, looked up): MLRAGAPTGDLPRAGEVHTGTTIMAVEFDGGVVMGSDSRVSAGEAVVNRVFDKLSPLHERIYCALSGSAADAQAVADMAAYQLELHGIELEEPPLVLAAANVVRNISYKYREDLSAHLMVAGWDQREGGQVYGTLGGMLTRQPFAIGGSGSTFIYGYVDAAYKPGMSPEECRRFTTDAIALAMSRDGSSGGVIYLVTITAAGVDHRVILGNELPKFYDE
inactive: [1] 0.182 | [2] 0.138 | [3] 0.179 | [5] -0.203

PSMA3 (UniProt H0YJ03)
inactive: [2] 0.193 | [3] 0.119 | [4] 0.048 | [5] 0.034

PEX7 (UniProt O00628)
inactive: [2] 0.035 | [3] 0.136 | [4] 0.021 | [5] -0.03
active: [1] -0.371

PPP2R5B (UniProt Q15173)
inactive: [1] -0.058 | [3] -0.098

PSMD3 (UniProt O43242)
inactive: [1] 0.028 | [2] -0.055 | [3] -0.006 | [4] -0.023 | [5] -0.011
